Screening data from PubChem.
Rows were chosen to be rich in hits. Some 19% of all compounds tested hit in one or more screens of this group.
TDP1 cell CPT = qHTS for Inhibitors of human tyrosyl-DNA phosphodiesterase 1 (TDP1): qHTS in cells in presence of CPT; Potency, µM (doses to about 46.2 µM), for inactives: at the highest dose activity change, negative = growth inhibition, hits mostly inhibitors; AID 686979, 2013; 420,000 compounds, 12% hits; chicken DT40 Tdp1-/-;hTDP1 cells + 20 nM CPT, ATP luminescence, 48 h; note: potency is the fitted concentration of half-maximal effect; nearly all actives have a fitted effect of over 55% in size
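Chicken DT40 Tdp1-/- cells stably complemented with human TDP1 were seeded at 400 cells/well in medium containing 20 nM camptothecin, exposed to pin-transferred compounds, and grown at 37 °C for at least 48 hr. Viability was read as ATP luminescence.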
IL-1B inflam inh = qHTS for Inhibitors of Inflammasome Signaling: IL-1-beta AlphaLISA Primary Screen; THP-1 LPS/ATP IL-1B secretion, AlphaLISA, 16 h; hits give low values; activity change, % at 57.5 µM; 360,000 compounds, 4.7% hits; AID 743279, 2014; in the data active = activity change below about -50%; inconclusive = mostly about -30% to -49%
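THP-1 cells pretreated 1 hr with compounds (up to 57.5 uM final), then stimulated with LPS (250 ng/mL final) plus ATP (1.25 mM final); secreted IL-1B measured by AlphaLISA after 16 hr, decreased signal indicating inhibition.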
ELG1 DNA repair = qHTS screen for small molecules that inhibit ELG1-dependent DNA repair in human embryonic kidney (HEK293T) cells expressing luciferase-tagged ELG1; HEK293T ELG1-luciferase reporter, luminescence, 16 h; DNA damage induced by 5-fluorouridine; Potency, µM (series often up to 46.1 µM), inactives show at the highest dose activity change, negative = inhibition, actives largely listed as inhibitors; 330,000 compounds, 2.3% hits; note: potency is the fitted concentration of half-maximal effect; nearly all actives have a fitted effect of over 55% in size
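Luminescence from the luciferase reporter, measured 30 min after ONE-Glo reagent at room temperature, was the read-out. Beforehand, 2,000 cells per well were exposed for 16 hr at 37 °C to 5-fluorouridine together with compound or vehicle.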
TDP1 cell noCPT = qHTS for Inhibitors of human tyrosyl-DNA phosphodiesterase 1 (TDP1): qHTS in cells in absence of CPT | DT40 Tdp1-/- hTDP1 cells, no CPT, ATP luminescence, 48 h | 420,000 compounds, 15% hits | Potency, µM (highest dose often 46.2 µM), for the others: at the top dose activity change, negative = growth inhibition, most hits filed as inhibitors; note: potency is the fitted concentration of half-maximal effect; nearly all actives have a fitted effect of over 55% in size
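Luminescent ATP content (CellTiter-Glo) served as the growth readout. Knockout chicken DT40 cells expressing human TDP1 were exposed to compounds without camptothecin for a minimum 48 hr at 37 °C.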
TDP1 block = qHTS Assay for Inhibitors of Tyrosyl-DNA Phosphodiesterase (TDP1); recombinant TDP1, AlphaScreen DNA substrate cleavage; Potency, µM (top dose mostly 130 µM), for the others: top-dose activity change, negative = inhibition, hits mostly inhibitors; 350,000 compounds, 0.28% hits; Tyrosyl-DNA phosphodiesterase 1 (Homo sapiens), Q9NUW8; note: potency is the fitted concentration of half-maximal effect; nearly all actives have a fitted effect of over 40% in size
Target sequence (Q9NUW8 whole entry, looked up): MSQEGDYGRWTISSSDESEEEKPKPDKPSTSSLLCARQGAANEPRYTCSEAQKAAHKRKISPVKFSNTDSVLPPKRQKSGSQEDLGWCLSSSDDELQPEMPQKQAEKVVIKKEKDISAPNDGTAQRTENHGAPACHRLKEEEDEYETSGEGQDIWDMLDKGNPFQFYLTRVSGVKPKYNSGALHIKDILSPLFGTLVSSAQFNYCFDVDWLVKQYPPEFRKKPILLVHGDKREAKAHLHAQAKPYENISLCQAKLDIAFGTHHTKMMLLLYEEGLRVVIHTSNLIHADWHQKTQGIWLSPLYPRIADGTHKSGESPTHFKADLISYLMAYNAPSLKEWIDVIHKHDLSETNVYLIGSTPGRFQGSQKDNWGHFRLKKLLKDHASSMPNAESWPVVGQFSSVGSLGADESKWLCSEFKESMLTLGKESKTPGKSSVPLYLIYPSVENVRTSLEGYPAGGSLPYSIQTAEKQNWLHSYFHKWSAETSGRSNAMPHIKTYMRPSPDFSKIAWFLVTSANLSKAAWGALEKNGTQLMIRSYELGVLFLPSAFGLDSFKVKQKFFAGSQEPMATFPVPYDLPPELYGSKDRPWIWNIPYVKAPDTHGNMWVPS
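Compounds were preincubated with Tdp1 (1 nM final) for 15 min at room temperature before substrate (15 nM final) started a 5 min reaction; beads (10 ug/ml final) were then added for 10 min before AlphaScreen detection.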
Giardia kill = Small Molecules that selectively kill Giardia lamblia: qHTS. Giardia lamblia trophozoite viability. activity change, % at 7.66 µM, hits read low. 340,000 compounds, 0.15% hits; in the data active = activity change below about -80%; inconclusive = between about -30% and that limit;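 note: parasites exposed to compound for two days anaerobically before the ATP read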
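Media and compound were dispensed first, then trophozoites at 100 cells/well; plates sat 48 hrs at 37 deg C without oxygen before ATP luminescence reagent was added and read after 15-30 min at room temperature.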
* hit, by the source's call; ? = inconclusive; . = no result given; [ ] = dose if it differs, or a comment. Unless noted, calls come from the whole dose curve; as a rule, active = well fitted curve in the direction sought with a large enough effect; inconclusive = small, poorly fitted or top-dose-only effect, or another doubt; inactive = no such curve, though single readings can be large; an effect the other way counts as inactive or inconclusive. % is set by controls: 0 for no effect and ±100 for the full control effect.

SMILES	TDP1 cell CPT	IL-1B inflam inh	ELG1 DNA repair	TDP1 cell noCPT	TDP1 block	Giardia kill
N=c1c(S(=O)(=O)c2ccccc2)cc2c(=O)n3ccccc3nc2n1Cc1ccco1	?	-79*	?	21µM*	1%	-8
COc1ccc(CN2CCC(C)CC2)cc1OCc1ccccc1	?	-22	11%	-22%	.	16
Nc1c(NC/C=C\COc2cc(CN3CCCCC3)ccn2)c(=O)c1=O	-10%	.	.	-18%	.	.
N#CCn1cc(/C=N/NC(=O)c2cc3c(ccc4ccccc43)o2)c2ccccc21	21µM*	-4	-22%	12µM*	.	-25
CCOC(=O)c1c(C)[nH]c(C(=O)COC(=O)c2[nH]c(C)c(C(C)=O)c2C)c1C	4.6µM*	25	?	5.2µM*	2%	-7
CC(C)c1ccccc1NC(=O)Cn1c(/C=C/c2ccccc2)nc2ccccc21	18µM*	-7	?	?	.	-7
Cc1ccc(C)c(S(=O)(=O)Nc2ccc3scnc3c2)c1	23µM*	-19	-26%	18µM*	5%	-1
Cc1[nH]c2ccccc2c1C(c1c[nH]c2ccccc12)c1c(C)[nH]c2ccccc12	?	.	.	16µM*	.	.
CCN(CCn1cccn1)Cc1cn[nH]c1-c1cccc2ccccc12	-14%	4	4%	-16%	8%	20
CCOc1ccc(CNS(=O)(=O)c2cc3c(cc2C)NC(=O)CO3)cc1	-10%	.	.	6%	-5%	.
COP(=O)(OC)OC(C(=O)c1ccccc1)c1ccc(Cl)cc1 (stereo not given)	-7%	-14	.	-11%	.	.
COc1ccccc1NC(=O)Cn1c(=O)n(-c2ccc(C)cc2)c(=O)c2ccc(C(=O)NCc3ccco3)cc21	?	.	.	?	8%	.
COc1ccc(-c2coc3cc4oc(=O)cc(C)c4cc23)cc1F	?	-8	14%	-28%	4%	-6
O=C(O)COn1c(-c2ccccc2)nc2ccc([N+](=O)[O-])cc21	?	28	?	?	25µM*	-8
CN(c1ccccc1)S(=O)(=O)c1ccc(NC(=O)CC(=O)c2ccccc2)cc1	?	0	.	18µM*	.	8
O=C1/C(=C\c2ccc(O)c(O)c2)Oc2cc(O)ccc21	.	.	.	.	17%	.
C/C=C/c1ccc(OCCn2nnc3ccccc32)c(OC)c1	18µM*	0	?	15µM*	.	-12
CNc1nc(NCCOc2ccccc2)c2sccc2n1	18µM*	-7	.	21µM*	.	.
CNC(=O)c1cc(C)c(-c2ccccc2)s1	?	10	?	21µM*	0%	-3
CC(C)CNS(=O)(=O)c1ccc(CCC(=O)NCCC2=CCCCC2)cc1	?	-10	-17%	23µM*	2%	-8
COc1ccc(C(c2c(C)[nH]n(C(N)=S)c2=O)C(C#N)C#N)cc1 (stereo not given)	23µM*	-28	?	?	5%	3
COc1cc2nc(N(CCCN(C)C)C(=O)c3ccc(S(=O)(=O)N4CCc5ccccc54)cc3)sc2cc1OC	?	-101*	?	16µM*	.	22
CCCCCCCCCCCCOCCOCCOCCOCCO	.	.	.	.	3%	.
Cc1ccc(CC(=O)Nc2nnc(-c3ccc(F)cc3)o2)c(C)c1	?	-1	-20%	16µM*	-4%	20
CN1C(=O)c2ccccc2CC12c1ccccc1C(=O)N2C (stereo not given)	-1%	10	.	?	.	.
SMILES	TDP1 cell CPT	IL-1B inflam inh	ELG1 DNA repair	TDP1 cell noCPT	TDP1 block	Giardia kill
Nc1c2c(=O)oc(-c3ccccc3)cc2nn1-c1ccccc1	26µM*	-99*	?	?	1%	-6
CC(=O)Nc1ccc(S(=O)(=O)N2CCN(C(=O)Cc3ccccc3)CC2)cc1	12µM*	-19	?	?	-5%[56.1 µM]	-9
COc1ccc(NC(=O)Cn2ccc(C(F)(F)F)n2)cc1S(=O)(=O)N1CCOCC1	15%	-6	1%	-24%	1%	3
COc1cccc(-c2nnc(-c3ccco3)o2)c1	?	5	?	29µM*	5%	-3
COc1ccc(CCC(=O)Nc2ccc(Cl)c(S(=O)(=O)N3CCCC3)c2)cc1	21µM*	-15	4.6µM*	?	6%	-3
CCc1ccc(/C=N\NC(=O)c2ccc(Br)o2)s1	?	-8	?	23µM*	3%	-6
O=C(C1CC1)N1CCN(c2nc3c(Cl)cccc3s2)CC1	21µM*	.	.	21µM*	-3%	.
COc1ccc(N2C(c3ccsc3)=Cc3cc4c(cc3C2c2c[nH]c3ccccc23)OCO4)cc1 (stereo not given)	?	-6	.	23µM*	.	.
CCN1C(=O)[C@H]2[C@@H](c3ccc(C)cc3)N[C@]3(CCCN(Cc4ccc(OC)cc4)C3=O)[C@H]2C1=O	?	12	.	?	.	.
COC(CN(C)C(C(=O)NC1CCCCC1)c1ccccc1)OC (stereo not given)	0%	0	-19%	-8%	3%	2
COc1ccc([N+](=O)[O-])cc1NC(=O)C1CCCO1 (stereo not given)	-15%	15	0%	-17%	-4%	-5
Cc1cc2oc(C(=O)NCc3ccccc3)cc(=O)c2cc1C	13%	62	?	-8%	.	11
COc1ccc(OC)c(CCNC(=O)Cn2nc(C)n3c(cc4sccc43)c2=O)c1	-2%	.	.	-10%	2%	.
COc1cc(CCCN2CCNC[C@H]2Cc2cccc3ccccc23)cc(OC)c1OC	?	-12	?	?	-6%	-14
O=C(Oc1ccc(OC(=O)C2CCC2)cc1)C1CCC1	?	15	-17%	23µM*	?	9
